Assay results reported in the supplement of paper PMC10849652.
About 7,900 targets were measured; listed, in parts, are those with a hit and a random draw of the rest. About 0.6% of all pairs of compound and target were hits.

How the values were obtained:
Assay in all cases: log2 fold change, soluble protein after heating vs DMSO (PISA); higher = thermal stabilisation; K562 cells, 10 uM, 30 min; active = over 0.2 and 3.5 SD of the protein, either way, in both replicates (recomputed)
[1] = compound: CC[C@@H]1C(=O)N(C)c2cnc(Nc3ccc(C(=O)NC4CCN(C)CC4)cc3OC)nc2N1C1CCCC1
Method in brief: (§1)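 For each measurement, 10 μM compound was applied for 30 min to K562 cells at 2×10^6 cells/mL. Aliquots were heated for 3 min across 48°C-58°C, pooled, and extracted in PBS with 0.5% NP-40 at 4°C; the supernatant after 21,000xg for 90 min was soluble protein. This was quantified by TMTpro 16plex LC-MS/MS with channel sums equalised, and thermal stability was reported relative to control samples from duplicates, on a log2 fold-change scale.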

volasertib = compound: CC[C@@H]1C(=O)N(C)c2cnc(Nc3ccc(C(=O)N[C@H]4CC[C@H](N5CCN(CC6CC6)CC5)CC4)cc3OC)nc2N1C(C)C [volasertib]
Method in brief: as §1

[2] = compound: CC[C@H](C)N1C=C(C2=C(C=C(C=C21)C3=CN=C(C=C3)N4CCNCC4)C(=O)NCC5=C(C=C(NC5=O)C)C)C
Method in brief: as §1

epoxomicin = compound: CC[C@H](C)[C@@H](C(=O)N[C@@H]([C@@H](C)O)C(=O)N[C@@H](CC(C)C)C(=O)[C@]1(CO1)C)NC(=O)[C@H]([C@@H](C)CC)N(C)C(=O)C [epoxomicin]
Method in brief: as §1

[3] = compound: CCn1c(C(=O)N(C2CC2)C2CC2)cc2c3c(ncn3C)c(Nc3cc(C)n(C)n3)nc21
Method in brief: as §1

[4] = compound: CCn1cc(-c2ccnc3[nH]c(-c4cccc(CN(C)C)c4)cc23)c(-c2ccc(NC(=O)N(C)C)cc2)n1
Method in brief: as §1

[5] = compound: CN(C)CC(=O)Nc1ccc2[nH]c(=O)c3ccccc3c2c1
Method in brief: as §1

rosiglitazone = compound: CN(CCOC1=CC=C(C=C1)C[C@H]2C(=O)NC(=O)S2)C3=CC=CC=N3 (racemic) [rosiglitazone]
Method in brief: as §1

[6] = compound: CN1C2=C(C3=C1C(=O)N(N=C3)CC4=CC(=CC=C4)N)SC(=C2)S(=O)C
Method in brief: as §1

[7] = compound: CN1CCC(CNc2ccc3ncc(-c4cccc(OC(F)(F)F)c4)n3n2)CC1
Method in brief: as §1

saracatinib = compound: CN1CCN(CCOc2cc(OC3CCOCC3)c3c(Nc4c(Cl)ccc5c4OCO5)ncnc3c2)CC1 [saracatinib]
Method in brief: as §1

sotrastaurin = compound: CN1CCN(c2nc(C3=C(c4c[nH]c5ccccc45)C(=O)NC3=O)c3ccccc3n2)CC1 [sotrastaurin]
Method in brief: as §1

alvocidib = compound: CN1CC[C@H](c2c(O)cc(O)c3c(=O)cc(-c4ccccc4Cl)oc23)[C@H](O)C1 [alvocidib]
Method in brief: as §1

Tubastatin A = compound: CN1CCc2c(c3ccccc3n2Cc2ccc(C(=O)NO)cc2)C1 [Tubastatin A]
Method in brief: as §1

[8] = compound: CNC(=O)C1=CC=CC=C1NC2=NC(=NC=C2Cl)NC3=C(C=C(C=C3)N4CCOCC4)OC
Method in brief: as §1

defactinib = compound: CNC(=O)c1ccc(Nc2ncc(C(F)(F)F)c(NCc3nccnc3N(C)S(C)(=O)=O)n2)cc1 [defactinib]
Method in brief: as §1

rucaparib = compound: CNCc1ccc(-c2[nH]c3cc(F)cc4c3c2CCNC4=O)cc1 [rucaparib]
Method in brief: as §1

[9] = compound: CNc1nc(-c2ccc3c(N)n[nH]c3c2)cc(N2C[C@@H](C(=O)NC3CCCCC3)CC[C@H]2C)n1
Method in brief: as §1

encorafenib = compound: COC(=O)N[C@@H](C)CNc1nccc(-c2cn(C(C)C)nc2-c2cc(Cl)cc(NS(C)(=O)=O)c2F)n1 [encorafenib]
Method in brief: as §1

[10] = compound: COC(=O)[C@H](CCSC)NC(=O)C1=C(C=C(C=C1)NC[C@H](CS)N)C2=CC=CC=C2
Method in brief: as §1

Measured: log2 fold change

ATP1A4 (UniProt Q13733)
active: [7] 0.26
inactive: [1] 0.125 | volasertib 0.07 | [2] -0.025 | epoxomicin 0.081 | [3] -0.004 | [4] -0.056 | [5] -0.05 | rosiglitazone 0.006 | [6] -0.057 | saracatinib 0.066 | sotrastaurin -0.088 | alvocidib 0.015 | Tubastatin A -0.017 | [8] 0.151 | defactinib 0.033 | rucaparib -0.076 | [9] -0.108 | encorafenib 0.021 | [10] 0.118

BRIX1 (UniProt Q8TDN6)
UniProt Q8TDN6, sequence (Q8TDN6 whole entry, looked up): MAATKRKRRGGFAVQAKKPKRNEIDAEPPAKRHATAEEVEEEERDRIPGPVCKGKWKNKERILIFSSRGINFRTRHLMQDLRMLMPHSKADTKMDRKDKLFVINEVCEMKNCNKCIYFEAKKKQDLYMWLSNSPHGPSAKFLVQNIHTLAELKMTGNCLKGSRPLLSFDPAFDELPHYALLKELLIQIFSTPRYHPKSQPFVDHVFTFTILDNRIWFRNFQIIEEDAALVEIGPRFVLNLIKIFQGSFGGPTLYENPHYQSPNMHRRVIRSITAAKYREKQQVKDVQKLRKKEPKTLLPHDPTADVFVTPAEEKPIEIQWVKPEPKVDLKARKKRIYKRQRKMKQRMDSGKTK
inactive: [1] 0.166 | volasertib 0.317 | [2] 0.048 | epoxomicin -0.343 | [3] -0.041 | [4] 0.31 | [5] -0.143 | rosiglitazone -0.266 | [6] 0.36 | [7] 0.481 | saracatinib -0.106 | sotrastaurin -0.051 | alvocidib 0.174 | Tubastatin A 0.2 | [8] -0.154 | defactinib 0.394 | rucaparib 0.253 | [9] 0.129 | encorafenib 0.123 | [10] 0.017

ATP23 (UniProt Q9Y6H3)
UniProt Q9Y6H3, sequence (Q9Y6H3 whole entry, looked up): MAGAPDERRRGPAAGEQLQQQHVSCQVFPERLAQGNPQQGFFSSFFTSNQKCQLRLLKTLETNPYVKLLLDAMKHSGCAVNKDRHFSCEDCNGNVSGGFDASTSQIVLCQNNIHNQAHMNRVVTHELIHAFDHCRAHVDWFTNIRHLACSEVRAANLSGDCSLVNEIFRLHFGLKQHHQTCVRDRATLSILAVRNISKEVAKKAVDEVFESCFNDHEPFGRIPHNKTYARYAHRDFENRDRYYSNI
active: [7] -0.478
inactive: [1] -0.007 | volasertib 0.004 | [2] -0.078 | epoxomicin 0.016 | [3] 0.059 | [4] 0.055 | [5] -0.045 | rosiglitazone -0.011 | [6] -0.087 | saracatinib 0.029 | sotrastaurin 0.04 | alvocidib -0.031 | Tubastatin A -0.056 | [8] 0.055 | defactinib 0.028 | rucaparib 0.096 | [9] 0.041 | encorafenib 0.001 | [10] 0.01

AKT2 (UniProt P31751)
UniProt P31751, sequence (P31751 whole entry, looked up): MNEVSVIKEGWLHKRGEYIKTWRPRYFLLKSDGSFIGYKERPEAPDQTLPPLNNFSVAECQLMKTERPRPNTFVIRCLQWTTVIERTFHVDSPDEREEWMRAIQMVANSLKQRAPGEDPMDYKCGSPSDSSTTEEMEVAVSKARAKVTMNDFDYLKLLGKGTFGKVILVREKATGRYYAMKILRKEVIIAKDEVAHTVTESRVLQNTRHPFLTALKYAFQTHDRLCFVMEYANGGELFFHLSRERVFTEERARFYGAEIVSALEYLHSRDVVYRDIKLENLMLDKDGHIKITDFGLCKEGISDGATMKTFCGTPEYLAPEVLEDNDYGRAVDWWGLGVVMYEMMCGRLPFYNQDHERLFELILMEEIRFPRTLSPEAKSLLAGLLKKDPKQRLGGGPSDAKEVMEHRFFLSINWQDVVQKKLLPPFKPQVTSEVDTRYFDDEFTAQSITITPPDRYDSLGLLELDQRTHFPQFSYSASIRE
inactive: [1] -0.017 | volasertib -0.253 | [2] 0.128 | epoxomicin 0.079 | [3] -0.061 | [4] -0.175 | [5] -0.026 | rosiglitazone 0.082 | [6] -0.038 | [7] -0.119 | saracatinib -0.012 | sotrastaurin -0.068 | alvocidib -0.005 | Tubastatin A 0.01 | [8] 0.042 | defactinib -0.009 | rucaparib -0.058 | [9] -0.102 | encorafenib 0.015 | [10] 0.013

BID isoform 2 (UniProt P55957)
UniProt P55957, sequence (P55957 whole entry, looked up): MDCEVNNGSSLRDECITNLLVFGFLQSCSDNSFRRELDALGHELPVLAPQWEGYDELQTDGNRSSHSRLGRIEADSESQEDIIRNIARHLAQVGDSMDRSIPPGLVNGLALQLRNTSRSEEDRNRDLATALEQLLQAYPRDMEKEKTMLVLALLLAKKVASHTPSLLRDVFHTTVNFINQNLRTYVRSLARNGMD
inactive: [1] 0.013 | volasertib -0.196 | [2] -0.022 | epoxomicin -0.036 | [3] -0.022 | [4] 0.045 | [5] 0.042 | rosiglitazone 0.001 | [6] -0.068 | [7] -0.048 | saracatinib 0.008 | sotrastaurin 0.04 | alvocidib -0.018 | Tubastatin A 0.076 | [8] -0.053 | defactinib -0.031 | rucaparib 0.033 | [9] -0.017 | encorafenib -0.011 | [10] -0.032

AP2S1 (UniProt P53680)
UniProt P53680, sequence (P53680 whole entry, looked up): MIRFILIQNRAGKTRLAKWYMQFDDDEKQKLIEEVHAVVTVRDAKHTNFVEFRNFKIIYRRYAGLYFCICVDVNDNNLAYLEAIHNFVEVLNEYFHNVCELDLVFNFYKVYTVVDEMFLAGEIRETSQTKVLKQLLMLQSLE
inactive: [1] 0.035 | volasertib 0.018 | [2] -0.024 | epoxomicin -0.022 | [3] 0.023 | [4] -0.008 | [5] -0.071 | rosiglitazone 0.02 | [6] -0.005 | [7] 0.037 | saracatinib 0.012 | sotrastaurin 0.009 | alvocidib -0.009 | Tubastatin A 0.009 | [8] 0.077 | defactinib 0.038 | rucaparib 0.019 | [9] -0.012 | encorafenib 0.077 | [10] 0.025

ASNS (UniProt P08243)
inactive: [1] -0.01 | volasertib 0.015 | [2] 0.008 | epoxomicin 0.021 | [3] 0.008 | [4] -0.051 | [5] -0.008 | rosiglitazone 0.003 | [6] -0.064 | [7] -0.037 | saracatinib 0.041 | sotrastaurin 0.016 | alvocidib -0.013 | Tubastatin A -0.002 | [8] -0.036 | defactinib -0.018 | rucaparib -0.017 | [9] -0.015 | encorafenib -0.009 | [10] -0.001

ATP6AP1 (UniProt Q15904)
inactive: [1] -0.05 | volasertib -0.02 | [2] 0.033 | epoxomicin 0.09 | [3] 0.011 | [4] 0.037 | [5] -0.074 | rosiglitazone 0 | [6] 0.098 | [7] 0.016 | saracatinib -0.021 | sotrastaurin -0.097 | alvocidib 0.055 | Tubastatin A 0.043 | [8] -0.011 | defactinib 0.066 | rucaparib -0.057 | [9] -0.006 | encorafenib 0.053 | [10] -0.031

ALDH9A1 (UniProt P49189)
inactive: [1] -0.035 | volasertib 0.009 | [2] 0.111 | epoxomicin -0.011 | [3] 0.095 | [4] -0.005 | [5] 0 | rosiglitazone -0.062 | [6] -0.015 | [7] 0.016 | saracatinib 0.005 | sotrastaurin 0.032 | alvocidib -0.088 | Tubastatin A -0.019 | [8] 0.016 | defactinib -0.008 | rucaparib -0.014 | [9] -0.041 | encorafenib 0.023 | [10] -0.058

AKR1C3 (UniProt P42330)
UniProt P42330, sequence (P42330 whole entry, looked up): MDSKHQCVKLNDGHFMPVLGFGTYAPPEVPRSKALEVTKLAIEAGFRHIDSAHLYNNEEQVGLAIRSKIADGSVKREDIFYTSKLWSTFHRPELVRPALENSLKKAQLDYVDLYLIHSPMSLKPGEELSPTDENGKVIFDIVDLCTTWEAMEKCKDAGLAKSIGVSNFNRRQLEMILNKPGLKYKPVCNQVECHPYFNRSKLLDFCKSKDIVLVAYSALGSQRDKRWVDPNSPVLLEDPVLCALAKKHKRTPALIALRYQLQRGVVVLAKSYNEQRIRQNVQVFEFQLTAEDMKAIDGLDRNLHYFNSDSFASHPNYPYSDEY
inactive: [1] 0.011 | volasertib 0.009 | [2] -0.01 | epoxomicin 0 | [3] 0.131 | [4] -0.247 | [5] 0.067 | rosiglitazone -0.06 | [6] -0.127 | [7] 0.214 | saracatinib 0.05 | sotrastaurin 0.093 | alvocidib -0.054 | Tubastatin A 0.044 | [8] 0.188 | defactinib 0.222 | rucaparib 0.061 | [9] 0.424 | encorafenib -0.081 | [10] 0.007

ABCC5 (UniProt O15440)
UniProt O15440, sequence (O15440 whole entry, looked up): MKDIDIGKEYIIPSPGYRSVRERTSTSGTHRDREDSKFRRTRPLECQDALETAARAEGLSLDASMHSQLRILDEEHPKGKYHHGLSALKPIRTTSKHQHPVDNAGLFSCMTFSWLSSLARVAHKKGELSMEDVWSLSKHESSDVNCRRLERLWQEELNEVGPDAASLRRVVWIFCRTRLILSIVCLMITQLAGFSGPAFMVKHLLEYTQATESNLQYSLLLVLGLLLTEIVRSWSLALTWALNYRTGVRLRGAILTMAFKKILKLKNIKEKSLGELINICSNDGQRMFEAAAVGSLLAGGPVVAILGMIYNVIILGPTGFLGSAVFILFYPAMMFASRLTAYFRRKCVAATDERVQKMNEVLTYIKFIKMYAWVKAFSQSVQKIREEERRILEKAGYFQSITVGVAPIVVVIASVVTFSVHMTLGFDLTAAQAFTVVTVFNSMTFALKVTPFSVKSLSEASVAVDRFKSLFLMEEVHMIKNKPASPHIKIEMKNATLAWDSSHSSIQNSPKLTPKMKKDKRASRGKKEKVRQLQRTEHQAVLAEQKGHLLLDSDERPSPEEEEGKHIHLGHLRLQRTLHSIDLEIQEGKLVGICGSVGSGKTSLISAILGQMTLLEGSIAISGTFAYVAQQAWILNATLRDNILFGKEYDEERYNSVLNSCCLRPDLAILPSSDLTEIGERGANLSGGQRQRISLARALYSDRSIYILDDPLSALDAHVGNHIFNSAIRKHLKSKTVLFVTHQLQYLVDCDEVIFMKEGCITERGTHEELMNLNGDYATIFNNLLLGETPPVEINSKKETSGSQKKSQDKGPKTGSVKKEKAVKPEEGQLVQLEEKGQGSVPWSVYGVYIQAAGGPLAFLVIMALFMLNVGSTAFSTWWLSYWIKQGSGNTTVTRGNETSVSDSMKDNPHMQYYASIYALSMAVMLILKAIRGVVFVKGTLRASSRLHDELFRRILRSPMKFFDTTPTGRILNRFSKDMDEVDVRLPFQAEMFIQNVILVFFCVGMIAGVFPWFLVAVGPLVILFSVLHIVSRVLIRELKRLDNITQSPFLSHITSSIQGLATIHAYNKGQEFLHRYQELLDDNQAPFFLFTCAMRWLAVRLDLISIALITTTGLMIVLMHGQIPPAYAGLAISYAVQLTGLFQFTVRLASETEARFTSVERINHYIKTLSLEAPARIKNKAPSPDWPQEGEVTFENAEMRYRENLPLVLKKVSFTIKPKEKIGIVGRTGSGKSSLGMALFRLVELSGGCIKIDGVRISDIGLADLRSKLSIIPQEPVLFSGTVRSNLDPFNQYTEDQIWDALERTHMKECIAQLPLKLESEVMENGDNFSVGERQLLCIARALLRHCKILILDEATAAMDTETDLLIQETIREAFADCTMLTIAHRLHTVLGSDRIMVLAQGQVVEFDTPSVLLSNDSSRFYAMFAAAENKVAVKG
inactive: [1] -0.075 | volasertib 0.027 | [2] 0.023 | epoxomicin -0.028 | [3] 0.024 | [4] -0.031 | [5] -0.069 | rosiglitazone -0.003 | [6] 0.028 | [7] 0.075 | saracatinib 0.107 | sotrastaurin -0.028 | alvocidib 0.007 | Tubastatin A 0.002 | [8] -0.02 | defactinib 0.019 | rucaparib 0.116 | [9] -0.003 | encorafenib -0.039 | [10] 0.026

ATP6V0A1 isoform 3 (UniProt Q93050)
UniProt Q93050, sequence (Q93050 whole entry, looked up): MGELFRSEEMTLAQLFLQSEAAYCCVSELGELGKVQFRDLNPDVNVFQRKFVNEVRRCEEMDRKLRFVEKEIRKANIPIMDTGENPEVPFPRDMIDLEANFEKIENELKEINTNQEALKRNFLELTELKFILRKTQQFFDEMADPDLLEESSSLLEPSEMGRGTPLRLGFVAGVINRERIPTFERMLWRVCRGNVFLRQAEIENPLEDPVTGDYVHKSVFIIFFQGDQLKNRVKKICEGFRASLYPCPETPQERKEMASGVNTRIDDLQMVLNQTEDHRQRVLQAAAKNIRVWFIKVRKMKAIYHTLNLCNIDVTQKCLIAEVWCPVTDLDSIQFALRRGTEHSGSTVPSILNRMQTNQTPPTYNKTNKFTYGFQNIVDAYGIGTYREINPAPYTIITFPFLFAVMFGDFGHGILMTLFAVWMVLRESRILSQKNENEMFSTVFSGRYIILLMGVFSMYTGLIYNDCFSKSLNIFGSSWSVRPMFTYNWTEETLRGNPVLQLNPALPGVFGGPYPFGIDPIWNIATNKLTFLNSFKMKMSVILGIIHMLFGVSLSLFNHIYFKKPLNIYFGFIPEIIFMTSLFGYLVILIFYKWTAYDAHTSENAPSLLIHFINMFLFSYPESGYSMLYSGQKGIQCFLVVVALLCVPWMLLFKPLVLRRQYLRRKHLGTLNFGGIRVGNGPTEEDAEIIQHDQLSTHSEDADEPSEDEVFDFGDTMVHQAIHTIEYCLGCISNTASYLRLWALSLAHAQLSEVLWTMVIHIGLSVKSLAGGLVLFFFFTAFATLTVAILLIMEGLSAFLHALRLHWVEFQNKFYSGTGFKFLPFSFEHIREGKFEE
inactive: [1] -0.056 | volasertib 0.174 | [2] -0.01 | epoxomicin 0.044 | [3] 0.034 | [4] -0.054 | [5] -0.009 | rosiglitazone -0.017 | [6] 0.239 | [7] -0.137 | saracatinib -0.253 | sotrastaurin -0.236 | alvocidib 0.06 | Tubastatin A 0.089 | [8] -0.052 | defactinib 0.125 | rucaparib 0.154 | [9] 0.032 | encorafenib 0.196 | [10] -0.02

ATOX1 (UniProt O00244)
UniProt O00244, sequence (O00244 whole entry, looked up): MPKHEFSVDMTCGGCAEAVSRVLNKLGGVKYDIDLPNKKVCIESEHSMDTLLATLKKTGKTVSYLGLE
inactive: [1] 0.009 | volasertib 0 | [2] -0.015 | epoxomicin 0.107 | [3] 0.016 | [4] -0.079 | [5] 0.056 | rosiglitazone 0.012 | [6] -0.023 | [7] 0.094 | saracatinib -0.042 | sotrastaurin -0.054 | alvocidib -0.106 | Tubastatin A 0.062 | [8] 0.001 | defactinib -0.117 | rucaparib -0.09 | [9] -0.046 | encorafenib 0.047 | [10] -0.105

AGPAT3 isoform 3 (UniProt Q9NRZ7)
UniProt Q9NRZ7, sequence (Q9NRZ7 whole entry, looked up): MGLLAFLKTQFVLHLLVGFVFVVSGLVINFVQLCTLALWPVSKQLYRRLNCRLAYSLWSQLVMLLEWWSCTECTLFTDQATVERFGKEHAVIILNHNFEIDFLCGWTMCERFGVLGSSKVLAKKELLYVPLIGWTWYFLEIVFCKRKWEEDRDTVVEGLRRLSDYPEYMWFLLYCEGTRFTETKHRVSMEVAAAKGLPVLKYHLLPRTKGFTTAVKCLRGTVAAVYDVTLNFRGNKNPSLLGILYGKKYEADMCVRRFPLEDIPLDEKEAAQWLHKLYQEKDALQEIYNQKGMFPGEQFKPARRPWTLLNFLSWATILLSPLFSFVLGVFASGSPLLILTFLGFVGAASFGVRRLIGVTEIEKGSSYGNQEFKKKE
inactive: [1] -0.095 | [2] 0.017 | epoxomicin 0.02 | [3] 0.004 | [4] -0.082 | [5] 0.012 | rosiglitazone 0.011 | [6] -0.069 | [7] 0.001 | saracatinib 0.01 | sotrastaurin -0.084 | alvocidib -0.061 | Tubastatin A 0.019 | [8] 0.012 | defactinib -0.037 | rucaparib -0.036 | [9] -0.045 | encorafenib -0.001 | [10] 0.008
active: volasertib -0.211

ARMC10 (UniProt Q8N2F6)
inactive: [1] -0.062 | [2] 0.075 | epoxomicin 0.022 | [3] -0.017 | [4] -0.008 | [5] 0.062 | rosiglitazone 0.015 | [6] 0.002 | [7] -0.044 | saracatinib 0.012 | sotrastaurin -0.123 | alvocidib 0.002 | Tubastatin A 0.109 | [8] 0.079 | defactinib -0.03 | rucaparib 0.157 | [9] 0.006 | encorafenib 0.142 | [10] -0.049
active: volasertib -0.333

ALG5 (UniProt Q9Y673)
UniProt Q9Y673, sequence (Q9Y673 whole entry, looked up): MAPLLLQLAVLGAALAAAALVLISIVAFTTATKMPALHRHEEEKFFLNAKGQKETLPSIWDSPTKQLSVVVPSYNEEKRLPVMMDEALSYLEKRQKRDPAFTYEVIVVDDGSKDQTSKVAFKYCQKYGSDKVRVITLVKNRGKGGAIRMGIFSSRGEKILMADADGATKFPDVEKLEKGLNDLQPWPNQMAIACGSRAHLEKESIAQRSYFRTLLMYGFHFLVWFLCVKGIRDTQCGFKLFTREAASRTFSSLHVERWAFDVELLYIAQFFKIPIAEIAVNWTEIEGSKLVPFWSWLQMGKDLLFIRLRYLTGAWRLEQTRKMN
inactive: [1] -0.028 | volasertib -0.026 | [2] 0.017 | epoxomicin 0.043 | [3] -0.036 | [4] -0.069 | [5] 0.035 | rosiglitazone 0.078 | [6] -0.088 | [7] 0.017 | saracatinib -0.011 | sotrastaurin -0.071 | alvocidib -0.088 | Tubastatin A 0.005 | [8] 0.016 | defactinib -0.055 | rucaparib -0.113 | [9] 0.008 | encorafenib -0.025 | [10] -0.036
